This passage reports morphology score and SARS-CoV-2 infection rate results from the supplement of paper PMC13380429.

Assay [1] has as its system Vero E6 infected with SARS-CoV-2. In words: morphology score (similarity to uninfected cells); higher = more like uninfected cells. Conditions: 24 h.
The test system is the same in assay [2]. In words: SARS-CoV-2 infection rate relative to infected DMSO; higher = more infection, active = 60 or less. The following applies: 24 h.

In assay [1], `Cc1cccc(C)c1OCC(=O)N[C@@H](Cc1ccccc1)[C@@H](O)C[C@H](Cc1ccccc1)NC(=O)[C@H](C(C)C)N1CCCNC1=O` [lopinavir] (10 µM) showed a morphology score of 0.184. Moreover, the SARS-CoV-2 infection rate in assay [2] was 105% (inactive).
Taken in the same sequence, the figures for `O=S(=O)(O)c1ccc2[nH]c(-c3ccccc3)nc2c1` [phenylbenzimidazole-sulfonic-acid] (10 µM) were 0.087 and 104% (inactive).
The matching figures for `CC(C)(C)/[N+]([O-])=C/c1ccc(S(=O)(=O)O)cc1S(=O)(=O)O` (10 µM): 0.00191 and 114% (inactive).
The matching figures for `O=C(Nc1ccccc1)N1CCC(Cc2cnc3ccccc3c2)CC1` (10 µM): -0.147 and 104% (inactive).
In turn, `CCCNCC(O)COc1ccccc1C(=O)CCc1ccccc1` (stereo unspecified) [propafenone] (0.833333 µM) returned a morphology score in assay [1] of -0.109. For the same molecule, the SARS-CoV-2 infection rate in assay [2] was 110% (inactive).
Taken in the same sequence, the figures for `CC(C)[C@H]1C(=O)N[C@@H](CCCNC(=N)N)C(=O)NCC(=O)N[C@@H](CC(=O)O)C(=O)N[C@H](Cc2ccccc2)C(=O)N1C` [cilengitide] (10 µM) were -0.377 and 109% (inactive).
In the case of `OCCOCCN1CCN(C(c2ccccc2)c2ccc(Cl)cc2)CC1` (stereo unspecified) [hydroxyzine] (10 µM), the morphology score in assay [1] was 0.0655. Further, the SARS-CoV-2 infection rate in assay [2] was 104% (inactive).
`O=C1NC(=O)c2cc(Nc3ccc(F)cc3)c(Nc3ccc(F)cc3)cc21` (10 µM) came in with a morphology score in assay [1] of 0.329. Besides, the SARS-CoV-2 infection rate in assay [2] was 77.5% (inactive).
`CCn1nc(C2CCN(C(=O)CCO)CC2)nc1-c1cnc(N)c(-c2nnc(C(C)(C)C)o2)n1` (0.833333 µM) yielded a morphology score in assay [1] of 0.199. For the same molecule, the SARS-CoV-2 infection rate in assay [2] is 94% (inactive).
The matching figures for `CN1[C@@H]2CC[C@H]1C[C@@H](OC(c1ccc(F)cc1)c1ccc(F)cc1)C2` [3-alpha-bis-(4-fluorophenyl)-methoxytropane] (10 µM): 0.266 and 73% (inactive).
Taken in the same sequence, the figures for `NCC(=O)CCC(=O)O` [5-aminolevulinic-acid] (10 µM) were 0.0459 and 113% (inactive).
Taken in the same sequence, the figures for `Cc1c(N)nc([C@H](CC(N)=O)NC[C@H](N)C(N)=O)nc1C(=O)N[C@H](C(=O)N[C@H](C)[C@@H](O)[C@H](C)C(=O)N[C@H](C(=O)NCCc1nc(-c2nc(C(=O)NCCCNCCCCN)cs2)cs1)[C@@H](C)O)[C@@H](O[C@@H]1O[C@@H](CO)[C@@H](O)[C@H](O)[C@@H]1O[C@@H]1O[C@H](CO)[C@@H](O)[C@H](OC(N)=O)[C@@H]1O)c1cnc[nH]1` [bleomycetin] (0.833333 µM) were 0.128 and 111% (inactive).
In assay [1], `CN[C@@H]1[C@H](O)[C@H](NC)[C@H]2O[C@@]3(O)C(=O)C[C@@H](C)O[C@H]3O[C@@H]2[C@H]1O` [spectinomycin] (0.833333 µM) showed a morphology score of 0.0353. In assay [2], the SARS-CoV-2 infection rate is 102% (inactive).
Taken in the same sequence, the figures for `CCN(CC)CCCC(C)Nc1nc(C)cc(Nc2ccc3nc(C)cc(N)c3c2)n1` (stereo unspecified) (10 µM) were -0.115 and 110% (inactive).
The matching figures for `Cc1cc(C)c(N(Cc2ccccc2)S(=O)(=O)c2ccc(OCCNC(=O)c3cc4ccccc4o3)cc2)c(C(=O)NO)c1` (0.833333 µM): -0.0297 and 96% (inactive).
The matching figures for `CC1(C)[C@@H](OC(=O)CCC(=O)O)CC[C@]2(C)[C@H]3C(=O)C=C4[C@@H]5C[C@@](C)(C(=O)O)CC[C@]5(C)CC[C@@]4(C)[C@]3(C)CC[C@@H]12` (10 µM): 0.0746 and 106% (inactive).
`COc1cc(-c2ccc(=O)[nH]n2)ccc1OC(F)F` [zardaverine] (10 µM): the morphology score in assay [1] was found to be 0.289. For the same molecule, the SARS-CoV-2 infection rate in assay [2] was 83.5% (inactive).
The matching figures for `C=C[C@H]1CN2CC[C@H]1CC2C(OC(=O)OCC)c1ccnc2ccc(OC)cc12` (stereo in doubt) [quinine-ethyl-carbonate] (10 µM): 0.215 and 99% (inactive).
The matching figures for `CC1(CN)Cc2ccccc2C1` (10 µM): 0.0351 and 112% (inactive).
Taken in the same sequence, the figures for `CCC(=O)O[C@]1(C(=O)CO)CC[C@H]2[C@@H]3CCC4=CC(=O)CC[C@]4(C)[C@H]3CC[C@@]21C` (10 µM) were 0.188 and 102% (inactive).
With `CC(=O)c1ccc2c(c1)N(CCCN1CCN(CCO)CC1)c1ccccc1S2` [acetophenazine] (10 µM), the morphology score in assay [1] turned out to be 0.201. For the same molecule, the SARS-CoV-2 infection rate in assay [2] is 96.5% (inactive).
The matching figures for `N#CC[C@@H](C1CCCC1)n1cc(-c2ncnc3[nH]ccc23)cn1` [ruxolitinib-(S)] (10 µM): 0.62 and 105% (inactive).
Taken in the same sequence, the figures for `CN(C)CCCn1cc(C2=C(c3c[nH]c4ccccc34)C(=O)NC2=O)c2ccccc21` (0.833333 µM) were -0.0102 and 104% (inactive).
For `CC(C)[C@H]1CC[C@H](C(=O)N[C@H](Cc2ccccc2)C(=O)O)CC1` [nateglinide] (10 µM), in assay [1], the morphology score came out at 0.0232. In addition, the SARS-CoV-2 infection rate in assay [2] was 94.5% (inactive).
`COc1cc2c(=O)c(-c3ccc(O)cc3)coc2cc1O` [glycitein] (10 µM) had a morphology score in assay [1] of 0.00478. The SARS-CoV-2 infection rate in assay [2] is 110% (inactive).
Taken in the same sequence, the figures for `O=c1c(-c2ccc(O)cc2)coc2cc(O)ccc12` [daidzein] (10 µM) were 0.126 and 95% (inactive).
The matching figures for `Cc1cc(CCCOc2c(C)cc(-c3noc(C(F)(F)F)n3)cc2C)on1` [pleconaril] (10 µM): -0.0431 and 108% (inactive).
Taken in the same sequence, the figures for `c1cc(-c2cnn3cc(-c4ccc(OCCN5CCCCC5)cc4)cnc23)ccn1` [dorsomorphin] (0.833333 µM) were 0.321 and 96.5% (inactive).
